Test results: PubChem BioAssay (NCI)
Values joined by “and” are separate entries in the source; they are usually repeats but may differ in a detail not shown here. Equal values may be shown once. This is part of a sample that, as a whole, favours compounds with a hit. Of some 83,000 tested, about 20% had one in any assay.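 In brief: 96-well plates, 48 h treatment, single concentration, percent growth endpoint.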 Active and inactive are the calls of the source. The calls were made as follows: active = growth percent below 10; inactive = the rest.

Assays:
Assay in all cases: NCI-60 one-dose screen, 48 h (100 = growth as untreated, 0 = no growth, -100 = all killed)
[1] = test system: NCI-H23 lung; conditions: 10 µM unless noted
[2] = test system: NCI-H226 lung; conditions: 10 µM unless noted
[3] = test system: NCI-H322M lung; conditions: 10 µM unless noted
[4] = test system: HOP-62 NSCLC; conditions: 10 µM unless noted
[5] = test system: NCI-H460 lung; conditions: 10 µM unless noted
[6] = test system: NCI-H522 lung; conditions: 10 µM
[7] = test system: A549/ATCC NSCLC; conditions: 10 µM unless noted
[8] = test system: 786-0 renal; conditions: 10 µM unless noted
[9] = test system: COLO 205 colon; conditions: 10 µM unless noted
[10] = test system: DU-145 prostate; conditions: 10 µM unless noted
[11] = test system: K-562 leukemia; conditions: 10 µM unless noted
[12] = test system: MALME-3M melanoma; conditions: 10 µM unless noted
[13] = test system: MDA-MB-231 breast; conditions: 10 µM unless noted
[14] = test system: RXF 393 renal; conditions: 10 µM unless noted
[15] = test system: SF-268 CNS; conditions: 10 µM unless noted
[16] = test system: SF-295 CNS; conditions: 10 µM unless noted
[17] = test system: SF-539 CNS; conditions: 10 µM unless noted
[18] = test system: UACC-257 melanoma; conditions: 10 µM unless noted
[19] = test system: M14 melanoma; conditions: 10 µM unless noted
[20] = test system: HOP-92 NSCLC; conditions: 10 µM

Measured: growth

CCc1cc(C)cc(O)c1
inactive: [1] 107% | [2] 99.4% | [3] 105% | [4] 106% | [5] 110% | [6] 90.1% | [7] 108% | [8] 104% | [9] 116% | [10] 122% | [11] 100% | [12] 112% | [13] 112% | [14] 94.4% | [15] 124% | [16] 116% | [17] 128% | [18] 96.1% | [19] 103%

CC1CCC2(C(=O)O)CCC3(C)C(=CCC4C5(C)CCC(O)C(C)(C)C5CCC43C)C2C1C (configuration not stated)
inactive: [1] 91.9% and 88.2% | [2] 67.9% and 98% | [3] 67.3% and 92.7% | [5] 44.5% and 89.9% | [6] 31.1% and 84.1% | [7] 24% and 75.4% | [9] 78.5% and 110% | [10] 44% and 75.8% | [11] 14.4% and 62.6% | [12] 81.4% and 88.9% | [13] 28.1% and 71.6% | [14] 40.9% and 79.5% | [15] 28.9% and 75.7% | [16] 28% and 89.7% | [17] 43.1% and 79% | [18] 39.8% and 90.1% | [19] 41.1%
-31.3% (active) and 76.1% (inactive): [8]
5.46% (active) and 102% (inactive): [4]

C#CCOC(=O)Nc1ccccc1
inactive: [1] 98.9% | [2] 108% | [3] 106% | [4] 113% | [5] 103% | [20] 102% | [6] 101% | [8] 94.7% | [9] 106% | [10] 106% | [11] 96.9% | [12] 115% | [13] 116% | [14] 124% | [15] 105% | [16] 107% | [17] 97.5% | [18] 93.7% | [19] 103%

COc1ccc(C(=O)CC(c2ccccc2)C(C#N)c2ccccc2)cc1 (configuration not stated)
inactive: [1] 88.4% | [2] 81.1% | [3] 103% | [4] 98.3% | [5] 92.8% | [20] 67.8% | [6] 69.5% | [7] 74.2% | [8] 90% | [9] 110% | [10] 92.2% | [11] 80.7% | [12] 97.2% | [13] 81% | [14] 99.5% | [15] 86.3% | [16] 96.3% | [17] 97.7% | [18] 87.7% | [19] 88%

CCCCOC(=O)/C=C\C(=O)NC(N)=O
active: [6] -30.6% | [14] -13.6%
inactive: [1] 85.7% | [2] 96.6% | [3] 96.4% | [4] 95.1% | [5] 101% | [7] 95.8% | [8] 97.4% | [9] 87.7% | [10] 91.1% | [11] 82.3% | [12] 92.3% | [13] 75.5% | [15] 96.6% | [16] 103% | [17] 95.7% | [18] 77.8% | [19] 92.1%

O=c1[nH]cnc2c1ncn2C1OC(CO)C(O)C1O (configuration not stated)
inactive: [1] 116% and 104% and 109% | [2] 108% and 103% and 97.4% | [3] 112% and 137% and 102% | [4] 104% and 110% and 96.5% | [5] 109% and 122% and 106% | [6] 107% and 100% and 93.2% | [8] 106% and 111% and 107% | [9] 114% and 118% and 113% | [10] 126% and 133% and 112% | [11] 105% and 108% and 113% | [12] 131% and 124% and 110% | [13] 110% and 105% and 108% | [14] 129% and 118% | [15] 114% and 112% and 94.2% | [16] 124% and 111% and 88.8% | [17] 113% and 96.1% | [18] 104% and 119% | [19] 100% and 107% and 98.2%

CC[C@H](CC[C@@H](C)[C@H]1CC[C@H]2[C@@H]3CC=C4C[C@@H](O)CC[C@]4(C)[C@H]3CC[C@]12C)C(C)C
5.59% (active) and 96.6% (inactive): [1]
inactive: [2] 99.6% and 101% | [3] 92.6% and 103% | [4] 108% and 101% | [5] 105% and 107% | [6] 18.7% and 97% | [8] 95.3% and 106% | [9] 103% and 107% | [10] 114% and 103% | [11] 106% | [12] 106% and 104% | [13] 115% and 97.9% | [14] 104% | [15] 101% and 97.6% | [16] 98.3% and 101% | [17] 92.2% and 99.1% | [18] 97.5% | [19] 103% and 106%
